Paper PMC5540273 (PLoS ONE, 2017)

Legend:
Settings in all cases: concentration: 1 μM, replicates: in singlicate; n = 1
PRKD3 = system: PRKD3
PRKG1 = system: PRKG1
PRKG2 = system: PRKG2
PRKR = system: T1, PRKR
T1 construct: gene EIF2AK2

PRKX = system: PRKX
PRP4 = system: PRP4
PYK2 = system: T2, PYK2
T2 construct: gene PTK2B

QSK = system: QSK
RAF1 = system: RAF1
RET = system: RET
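Note: KINOMEscan kinase panel screen.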

Compound | %Inh (PRKD3) | %Inh (PRKG1) | %Inh (PRKG2) | %Inh (PRKR) | %Inh (PRKX) | %Inh (PRP4) | %Inh (PYK2) | %Inh (QSK) | %Inh (RAF1) | %Inh (RET)
Cc1ccc(NC(=O)c2ccc(Cl)c(Cl)c2)cc1-c1ccc(C(=O)Nc2ccncc2)cc1 [GSK1398460] | 23% | 13% | 0% | 7% | 17% | 0% | 13% | 0% | 78% | 38%
Cn1cc(-c2ccc3c(c2)CCN3C(=O)Cc2cc(F)cc(F)c2F)c2c(N)ncnc21 [GSK2634140] | 0% | 0% | 0% | 2% | 16% | 21% | 12% | 0% | 18% | 5%
CN(c1ccc(NC(=O)Nc2cccc(Cl)c2)cc1)c1ccnc(N)n1.Cl [GW830707] | 0% | 0% | 0% | 0% | 0% | 12% | 0% | 15% | 17% | 50%
Cc1cccc(Nc2nc(NCCN)ncc2C(N)=O)c1 [GSK1292139] | 100% | 9% | 0% | 3% | 35% | 41% | 66% | 20% | 3% | 14%
COc1cccc(NC(=O)NCCNc2ccnc(Nc3ccc(F)cc3)n2)c1 [GSK1379879] | 0% | 4% | 0% | 0% | 14% | 49% | 21% | 0% | 15% | 0%
Cc1ccc(NC(=O)c2cccc(N3CCCCC3)c2)cc1-c1ccc(C(=O)NCC2CC2)cc1 [GSK1917008] | 100% | 31% | 0% | 0% | 26% | 4% | 0% | 8% | 88% | 10%
O=C(Nc1n[nH]c2cc(-c3cccs3)ccc12)C1CC1 [SB-731284] | 7% | 8% | 22% | 0% | 0% | 7% | 0% | 44% | 9% | 0%
Cc1nn2c(=O)cc(N3CCO[C@H](C)C3)nc2n1Cc1cccc(Cl)c1Cl [GSK2373693] | 45% | 4% | 0% | 0% | 9% | 14% | 0% | 0% | 9% | 69%
CCn1c(-c2nonc2N)nc2c(-c3ccccc3)ncc(OCCCN)c21.O=C(O)C(F)(F)F.O=C(O)C(F)(F)F [GSK260205] | 100% | 5% | 95.7% | 0% | 28% | 27% | 6% | 27% | 6% | 91.7%
